TDP-43 yeast inh = inhibitors of TDP-43 toxicity in yeast. TDP-43 expressing yeast growth rescue, BacTiter-Glo, 24 h. Potency, µM (doses to about 46.1 µM), actives largely listed as activators. actives 1.8% (n = 410,000). AID 652104; also: nearly all actives have a fitted effect of over 50% in size
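Growth rescue of TDP-43-toxic yeast measured as ATP luminescence (BacTiter-Glo). Cells grown to mid-log in raffinose, induced in galactose at OD600=0.02, exposed to compound 24 hr at 30 deg C.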
aSyn rescue = alpha-synuclein toxicity inhibition in yeast. Yeast expressing alpha-synuclein, growth rescue, BacTiter-Glo, 24 h. Potency, µM (top dose mostly 46.1 µM), actives largely listed as activators. actives 0.14% (n = 370,000); also: nearly all actives have a fitted effect of over 65% in size
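Readout is rescue of growth in alpha-synuclein-expressing yeast, so inhibitors of toxicity appear as activators. Growth after 24 hr at 30 deg C in galactose medium is quantified by luminescence.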
Abeta rescue = restores growth of yeast expressing A-beta42 peptide; yeast expressing A-beta42, growth rescue, OD600, 48 h; response scale: 0% DMSO, 100% iron-clioquinol control; Potency, µM (series often up to 46.1 µM), actives largely listed as activators; actives 0.063% (n = 410,000); also: nearly all actives have a fitted effect of over 55% in size
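Yeast growth medium received pinned compounds, then yeast cells expressing toxic A-beta were added; plates incubated at 30 C for 48 hr. Growth read as absorbance at 600 nm, normalized to DMSO and equimolar FeCl3 plus clioquinol controls.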
FUS yeast rescue = suppressors of FUS proteinopathy in yeast; S. cerevisiae FUS-expressing, growth rescue, OD600, 24 h; Potency, µM (titrated, usually from 76.6 µM), usual class: activators; actives 0.24% (n = 390,000); AID 1347120; also: nearly all actives have a fitted effect of over 55% in size
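FUS-expressing yeast, raffinose-pregrown, induced in 2% galactose minimal medium at OD 0.005; compounds in a dilution series, 24hr at 30C. Growth restoration read as absorbance at 600 nm. CP55940 positive control, DMSO negative.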
Numbers stand for hits; n = inactive; u = inconclusive; x = no result shown; [ ] = remark or other dose. Only some compounds are listed: those with a hit (about 2.1% of all), similar ones and a draw of the others. Calls follow the shape of the dose curve; as a rule, active = well fitted curve in the direction sought with a large enough effect; inconclusive = small, poorly fitted or top-dose-only effect, or another doubt; inactive = no such curve, though single readings can be large; an effect the other way counts as inactive or inconclusive.

SMILES | TDP-43 yeast inh | aSyn rescue | Abeta rescue | FUS yeast rescue
CC(=O)N1CCN(C(=O)c2cc3ccccc3o2)CC1 | n | n | n | n
CC1(Cc2ccc(Cl)c(Cl)c2)C(=O)Nc2c(Cl)ccc(Cl)c21 (stereo not given) | n | u | n | n
Cc1ccc(S(=O)(=O)Nc2ccc(SC(F)F)cc2)c(C)c1 | n | 17.8µM | n | x
CCOc1ccc(C(=O)NCCc2sc(-c3ccc(OC)c(OC)c3)nc2C)cc1 | 15.8µM | n | n | n
CNc1c(Br)cc(C=O)cc1Br | x | n | x | x
O=c1oc2ccccc2cc1-c1cn2cc(Cc3ccccc3F)sc2n1 | n | x | n | n
O=C(C1CCC1)N1CCc2cc(S(=O)(=O)C3CCN(Cc4ccc(F)cc4)CC3)ccc21 | x | x | x | n
Cc1cccc(-n2nnc(C(=O)NCc3ccc4c(c3)OCO4)c2N)c1 | 17.8µM | n | n | n
Cc1cc(C)c(C(N)=O)c(SCC(=O)c2cc(C)n(-c3cc(C)on3)c2C)n1 | 35µM | n | n | n
CC(=O)Nc1ccc(C(=O)OCc2ccccc2Cl)cc1 | 20µM | n | n | n
CC[C@@H](C)C(NC(=O)OC(C)(C)C)c1cn([C@@H](Cc2cc3ccccc3[nH]2)C(=O)N2CCN(C(=O)OC(C)(C)C)CC2)nn1 (stereo not given in full) | n | n | n | 14µM
O=C(CN1CCN(S(=O)(=O)c2cc(Cl)ccc2Cl)CC1)Nc1cccc(F)c1 | 35µM | n | n | n
CC1=C(C(=O)Nc2ccccc2)C(c2ccccc2Cl)n2ncc(C(=O)Nc3cccc(C)c3)c2N1 (stereo not given) | n | x | n | n
CCc1ccccc1NC(=O)CSC1=Nc2ccccc2C2=NC(Cc3ccccc3)C(=O)N12 (stereo not given) | n | x | n | u
COC(=O)c1cccc(CN2C(=O)C(C)Oc3ccc(C)cc32)c1 (stereo not given) | 18µM | n | n | n
O=C(CSc1nc2ccccc2nc1Cc1ccc(F)cc1)Nc1ccc2c(c1)OCO2 | n | x | n | n
COC(=O)C(C)Oc1ccc(-c2nccc(-c3cccs3)n2)cc1 (stereo not given) | n | n | n[9.22 µM] | n
O=C(Oc1cccc(/C=N/Nc2nc(N3CCOCC3)nc(N3CCOCC3)n2)c1)c1ccco1 | n | n | n | n
CCOC(=O)c1ccc(NC(=O)CCC(=O)N2CCSc3ccccc32)cc1 | n | x | n | n
COc1ccc(C(=O)NC(c2ccccc2Cl)c2cc(Cl)c3cccnc3c2O)cc1 (stereo not given) | u | 15.8µM | n | n
Cc1ccc(CSc2nnc(-c3cccnc3)o2)cc1 | 13µM | n | n | n
O=C(O)c1cccc(CSc2nnc(-c3cccnc3)o2)c1 | n | n | n | n
CC[C@]12c3[nH]c4cc(-c5ccco5)ccc4c3CCN1C(=O)[C@@H](CC(=O)NCc1ccc(OC)c(OC)c1)C[C@@H]2C(=O)N1CCN(C(=O)c2ccco2)CC1 | n | n | n | 35.5µM
O=C(CCOc1ccccc1)N(Cc1cccnc1)c1nc2c(F)cccc2s1 | n | x | n | n
COC(=O)[C@]12C[C@H](CC(=O)NCC34CC5CC(CC(C5)C3)C4)C(=O)N(Cc3cccc4ccccc34)C1=C[C@H](C1CCCC1)O[C@@H]2C | x | x | x | n
SMILES | TDP-43 yeast inh | aSyn rescue | Abeta rescue | FUS yeast rescue
CC[n+]1ccnc2ccccc21 | x | n | x | x
Cc1ccccc1-c1nc(NCC2CC2)nc2ccsc12 | u | n | n | n
CC1(OC(=O)c2ccco2)C(=O)C=C2C=C(C3CC3)OC=C2C1=O (stereo not given) | 11.2µM | n | n | n
CCCOC(=O)c1cccc(Nc2nc(C(=O)OCC)nc3ccccc23)c1 | 22.4µM | x | n | n
COc1ccccc1CCNC(=O)C1CCC(=O)N(Cc2ccccc2OC)C1 (stereo not given) | n | n | n | n
O=C(CCSc1ccc(Br)cc1)c1ccc(O)cc1 | 11.2µM | n | n | n
CCCCn1c(SCC(=O)c2ccc(O)c(O)c2)nc2ccsc2c1=O | 20µM | n | n | x
CC(=O)c1ccc(NC(=O)c2ccc([N+](=O)[O-])o2)cc1 | 15.8µM | n | n | n
c1ccc(CC2CCN(c3ncnc4sccc34)CC2)cc1 | 13µM | n | n | n
CCC(C)NC(=O)c1ccc2nc(-c3ccco3)c(-c3ccco3)nc2c1 (stereo not given) | x | n | x | x
O=C(c1ccc(CS(=O)c2ccccc2Cl)o1)N1CCN(c2ccccc2)CC1 (stereo not given) | u | n | n | n
COc1ccc(-c2nnc(-c3ccc(N)cc3)o2)cc1 | 10µM | n | n | n
c1cncc(-c2nnc(SCc3cccc4ccccc34)o2)c1 | 16µM | n | n | n
CCOC(=O)N1CCC(NC(=O)c2ccc3c(c2)N(Cc2ccc(Cl)cc2)C(=O)c2ccccc2S3(=O)=O)CC1 | n | x | n | u
CC1CCN(c2nc3ccc(C(=O)O)cc3s2)CC1 | 4µM | n | n | x
CC(C)N(C(=O)[C@H]1C[C@H](CC(=O)NCc2cccc(C(F)(F)F)c2)C(=O)N2CCc3c([nH]c4ccc(Cl)cc34)[C@]12C)C(C)C | 35.5µM | u | n | n
COn1c(C)c(C(C)=O)c2c3no[n+]([O-])c3ccc21 | n | n | n | n
CCCCCCCCN1C(=O)[C@H](CC(=O)NCc2ccc(OC)c(OC)c2)C[C@@]2(C(=O)OC)CCCCC=C12 | 20µM | n | n | u
COc1ccc(N2CCN(C(c3ccc(C)cc3)c3nnnn3C(C)(C)C)CC2)cc1 (stereo not given) | x | n | x | x
CC(=O)Oc1[nH]c(=O)c2cccc3c2c1CCC3 | 28.2µM | n | n | n
COc1cccc(Cn2c(SCC(=O)N(C)c3ccccc3)nc3ccccc32)c1 | 18µM | x | n | u
COc1cccc(CNc2nc3ccccc3c3nc(-c4cccc(C)c4)nn23)c1 | n | x | n | n
Cc1ccc(NC(=S)NC(=O)C2CC2)cc1Cl | 31.6µM | n | u | n
COc1ccc(NC(=S)NC(C)Cc2cccs2)cc1 (stereo not given) | u | n | u | n
O=C(O)Cn1cc(/C=C/[N+](=O)[O-])c2ccccc21 | n[9.22 µM] | n | n | n
SMILES | TDP-43 yeast inh | aSyn rescue | Abeta rescue | FUS yeast rescue
Cc1cccc(NC(=O)c2ccc(COc3ccccc3)o2)n1 | u | n | n | n
COc1ccccc1CNC(=O)Cn1c(=O)oc2cc(S(=O)(=O)NCc3ccccc3)ccc21 | n | x | n | n
CC(C)(C)OC(=O)NCCc1nnc(SCc2cccc(Cl)c2)o1 | n | n | n | n
O=C(NC1CCSc2ccccc21)c1cccc(Cl)c1 (stereo not given) | 5.6µM | n | n | n
Brc1ccc(OCc2nc(-c3ccccn3)n[nH]2)cc1 | 16µM | u | n | n
COc1ccc(CCC(=O)NCc2nc3cccnc3n2Cc2ccc(F)cc2)cc1 | n | x | n | n
CCn1ccc2c(OCC(=O)Nc3ccccc3C)cccc2c1=O | 12.6µM | x | n | n
